From PubChem BioAssay
Compounds with a hit are over-represented: about 11% of the library has one in this group of screens.
FLuc inh – Firefly luciferase inhibition profiling of diverse chemical library using quantitative high-throughput screening; Luciferin 4-monooxygenase (Photinus pyralis), P08659; purified P. pyralis luciferase, luminescence, biochemical; Potency, µM (doses to about 115 µM), hits mostly inhibitors; 76,000 tested, 2.5% active; AID 1347043, 2019; note: nearly all actives have a fitted effect of over 65% in size
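Inhibitors were tested against purified firefly luciferase in a biochemical, low-substrate format (both substrates at 10uM) and luminescence measured with a CCD imager.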
3T3 cytotox – Cytotoxic Profiling in NIH 3T3 Cell Line of Diverse Libraries Using Quantitative High-Throughput Screening. NIH 3T3 viability, CellTiter-Glo ATP luminescence, 48-72 h. Potency, µM (highest dose often 96.7 µM), without a hit: at the top dose activity change, negative = cytotoxicity, most hits filed as inhibitors. 94,000 tested, 4.3% active; note: nearly all actives have a fitted effect of over 55% in size
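Cytotoxicity was measured by CellTiter-Glo ATP luminescence after 48 or 72 h compound exposure at 37 °C. Mouse NIH 3T3 fibroblasts were seeded at 400 cells/well and dosed by 23 nL pin transfer.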
HEK293 tox – Cytotoxic Profiling in HEK 293 Cell Line of Diverse Libraries Using Quantitative High-Throughput Screening; HEK 293 viability, ATP luminescence (CellTiter-Glo), 48-72 h; Potency, µM (titrated, usually from 115 µM), without a hit: at the top dose activity change, negative = cytotoxicity, actives largely listed as inhibitors; 94,000 tested, 6.6% active; AID 1345083, 2018; note: nearly all actives have a fitted effect of over 60% in size
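Pintool-delivered compounds were incubated with HEK 293 cells (250 cells/well) at 37 degree Celsius for 48 or 72 hr. ATP-dependent luminescence (CellTiter-Glo) then reported remaining viable cells.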
NPR1 antag – Natriuretic polypeptide receptor (hNpr1) antagonism - Primary qHTS | 76,000 tested, 1.6% active | Potency, µM (series often up to 46.3 µM), inactives show at the top dose activity change, negative = inhibition, most hits filed as inhibitors | AID 1347048, 2019 | HEK293 hNpr1 GloSensor cGMP, ANP-stimulated luminescence; calls by dose curve; note: nearly all actives have a fitted effect of over 60% in size
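Compound pre-incubated 30 min at room temperature on GloSensor-loaded HEK293 cells stably carrying hNpr1 and the pGS-40F cGMP biosensor. Stimulation uses hNppA at 0.1 nM final; luminescence is taken at baseline and 20 min post-agonist.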
Starred values were filed as active, the others as inactive; i = inactive; u = inconclusive; x = no result given; [ ] = remark or other dose. Unless noted, calls come from the whole dose curve; as a rule, active = well fitted curve in the direction sought with a large enough effect; inconclusive = small, poorly fitted or top-dose-only effect, or another doubt; inactive = no such curve, though single readings can be large; an effect the other way counts as inactive or inconclusive. % is set by controls: 0 for no effect and ±100 for the full control effect; potency is the fitted concentration of half-maximal effect.

SMILES | FLuc inh | 3T3 cytotox | HEK293 tox | NPR1 antag
CCN(C(=O)CCC(=O)N1CCC(C)(c2noc(-c3ccccn3)n2)CC1)c1ccccc1 | i | 5% | u | -1%
CCC1(O)CCC12CCN(C(=O)COc1ccc(F)cc1)CC2 (stereo not drawn) | x | -24% | -3% | x
COc1ccc(OC)c(CNC(=O)c2ccc(N3CC4CC(C3)[C@H]3CCCC(=O)N3C4)nc2)c1 (stereo partly drawn) | i | -3% | 5% | 0%
COc1cccc(NC(=O)c2cnc3c(c2)N(C(=O)Cc2ccccc2OC)CCC3)c1 | u | -23%[138 µM] | 100µM* | -2%[70.6 µM]
COc1ccc(-c2[nH]nc3ncc(-c4cccnc4)nc23)c(C)c1 | i | 28µM* | u | 2%[70.6 µM]
COc1ccc(-c2cc(N3CCCC(NC(=O)c4cccn4C)C3)n[nH]2)cc1 (stereo not drawn) | 35µM* | u | u | -18%
CN(C)c1ccc(C(=O)NC2CCN(c3cc(-c4ccc(Cl)cc4)[nH]n3)C2)cc1 (stereo not drawn) | i | u | u | -22%
CC(=O)N(C1CCOCC1)C1CCN(S(=O)(=O)c2cc(F)ccc2C)CC1 | i | -11% | u | -10%
COc1cccc(CNC(=O)C2CCc3nnc(C4CCN(C(C)=O)CC4)n32)c1 (stereo not drawn) | x | -21% | 1% | x
COc1ccc(NC(=O)c2nnn3c2CN(Cc2cccc(Cl)c2)C(=O)CC3)c(C)c1 | i | -19%[138 µM] | u | 1%[70.6 µM]
COCCN1CCOC2(CCN([S+](=O)([O-])c3cccc(C)c3)CC2)C1=O | i | 89µM* | 1%[172 µM] | -1%[70.6 µM]
COc1ccc(-c2cc(-c3ccc4cn[nH]c4c3)cn3cncc23)cc1 | u | 79µM* | 71µM* | -14%[70.6 µM]
COc1ccc(-c2nc(C3CC3)nc3c2CN([S+](=O)([O-])c2ccccc2)CC3)cc1 | x | 18µM* | 2% | x
Fc1cccc(Nc2ncc(-c3cccnc3)c3c2OCC3)c1 | i | -34%[138 µM] | u | -10%[70.6 µM]
Cc1ccc(-c2cccc(CN3CCCC(N[S+](=O)([O-])c4ccccc4)C3)c2)cc1Cl (stereo not drawn) | x | -23% | -14% | x
COc1ccc(-c2ccc(C(=O)N3CCN(C(=O)c4ccc(C)cc4)CC3)cc2)nn1 | x | -23% | -25% | x
Cc1ccc(-c2ncc(NC(=O)c3ccc(F)c(F)c3)cn2)cc1 | i | i | 9% | 5%
c1csc(CN2Cc3[nH]cnc3C[C@H]2c2nc(-c3ccc4ccccc4c3)no2)c1 | i | u | 50µM* | -24%[70.6 µM]
Cc1ccc(OCCC2CCN(C(=O)Cc3c[nH]c4ccccc34)C2)cc1 (stereo not drawn) | i | u | 35µM* | u
COc1ccccc1CN1CCc2nc(C(=O)N3CCOCC3)oc2CC1 | i | u | 100µM* | -6%[70.6 µM]
Cc1ccc(N2CC(c3noc(-c4cnccn4)n3)CC2=O)cc1 (stereo not drawn) | i | -15% | 7% | 0%
O=C(O)CCC(=O)N1CCC2(CC1)Cc1ccccc1N(C(=O)c1ccc(Cl)cc1)C2 | x | 32µM* | i | x
NC(=O)CN1C(=O)CO[C@H]2CN(Cc3ccc4c(c3)OCO4)C[C@H]21 | i | -10%[138 µM] | -15%[172 µM] | -16%[70.6 µM]
Cn1ncc2c(C(=O)NCCCc3ccccc3)cc(-c3ccc(C(F)(F)F)cc3)nc21 | x | -35% | u | x
Cc1ccccc1-c1cc(-c2cn[nH]c2)c2cncn2c1 | i | 71µM* | u | -23%[70.6 µM]
SMILES | FLuc inh | 3T3 cytotox | HEK293 tox | NPR1 antag
COc1ccc(-c2cc(N3CCCN(C(=O)Cc4ccccc4Br)CC3)n[nH]2)cc1 | i | u | u | -4%
COCCN1CCCCCC(O)c2cc(C(=O)NCCc3ccccc3)ccc21 (stereo not drawn) | u | u | u | -12%
COc1ccc(CN2CCNc3cnc(Oc4ccccc4)cc3C2)cc1O | i | u | 63µM* | -4%[70.6 µM]
CCC(CC)C(=O)NC[C@@H]1C=C(C)[C@H](Cc2nc3ccc(OC)cc3[nH]2)C[C@H]1C(C)C | i | u | 45µM* | -22%[70.6 µM]
Cc1ccc(-c2noc([C@@H]3Cc4nc[nH]c4CN3CC3CCCCC3)n2)cc1 | u | 71µM* | 63µM* | 1%[70.6 µM]
COc1ccc(-c2noc([C@@H]3CCCN3C(=O)c3cccc(C)c3)n2)cc1OC | i | u | u | 1%
Cn1nccc1C(=O)N1CCC2(CC1)OC(=O)N(Cc1ccccc1)C2(C)c1cccnc1 (stereo not drawn) | i | 28µM* | i | 0%
CC1=C[C@@H](CC#N)[C@H](C(C)C)C[C@H]1CC(=O)NC1CCCCC1 | i | u | 89µM* | 1%[70.6 µM]
COc1ccccc1-c1cnc(Nc2ccc3c(c2)OCCO3)c2c1CCO2 | 14µM* | -27%[138 µM] | u | u
CC1(COc2cccnc2)COc2ccc(C(=O)NCCc3ccccc3)cc2N1 (stereo not drawn) | u | u | u | 8.9µM*
C[C@@H]1C(=O)O[C@H]2[C@H]1CC[C@@]1(C)Cc3sc(NS(=O)(=O)c4ccc5c(c4)CN(C(=O)C(F)(F)F)CC5)nc3[C@@H](C)[C@H]21 | i | -23% | -17% | -2%
COc1ccc(Cn2c(-c3ccc(F)cc3)nc(C)c(CCO)c2=O)cc1F | i | u | u | 5%
C[S+](=O)([O-])c1ccc(-c2ncc3c(n2)OCCN(Cc2ccc(F)cc2F)C3=O)cc1 | i | -17% | u | -10%
O=C(NCc1ccc(F)cc1)c1cc(-c2ccc(Cl)cc2Cl)c2cccn2n1 | x | -29% | u | x
COc1ccc(C(=O)N2CCOCC3(CN(Cc4ccccc4)C3)C2)cc1 | i | u | 10µM* | 2%[70.6 µM]
CCOC(=O)[C@@H]1[C@@H](OC)C(=O)N(Cc2ccccc2)C12CCN(C(=O)CC)CC2 | x | u | 3% | x
COc1ccc(CCNC(=O)c2nc3cccnc3n(C3CC3)c2=O)cc1 | x | -19% | -20% | x
O=C(C1CC1)N1CCC2(CC1)CC(c1cccc(C(F)(F)F)c1)=NO2 | x | u | 56µM* | x
COc1ccc(NC(=O)N2Cc3[nH]cnc3C[C@H]2c2nc(-c3ccc(F)cc3)no2)cc1 | u | 50µM* | u | -30%[70.6 µM]
Cc1cc(OC2CN(Cc3ccc(C(F)(F)F)cc3)C2)ccc1F | i | u | u | -5%[70.6 µM]
CC(=O)Nc1ccccc1-c1c(C)nn2c1N(C(=O)Cc1ccccc1)CCC2 | i | u | 1%[172 µM] | -2%[70.6 µM]
CC(C)c1ccc(CN2CCCC3(CCN(c4ncccc4C(N)=O)C3)C2)cc1 (stereo not drawn) | i | u | 40µM* | -7%
Fc1ccc(Cc2nc3nccc(-c4cccs4)n3n2)cc1 | i | u | u | -2%
CN(C)c1ccc(CNC2(Cc3cc(-c4ccccc4)on3)COC2)cc1 | i | -26%[174 µM] | 89µM* | -7%[70.6 µM]
